Data from PubChem BioAssay (NCI).
The panel holds about 83,000 compounds, 20% with a hit somewhere; the sample as a whole holds those more often.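 Percent growth is the endpoint: 0 to 100 indicates growth inhibition (40 means 60% inhibition), 0 means no net growth, and negative values indicate cell death.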 Active and inactive are the calls of the source. Rule for the calls: active = growth percent below 10; inactive = the rest.

Tested on: HL-60(TB) leukemia
Experiment: NCI-60 one-dose screen, 48 h (100 = growth as untreated, 0 = no growth, -100 = all killed)
Details: 10 µM unless noted

Q: How did the growth turn out when `N#CC(=C1SCS1)[N+](=O)[O-]` was run?
A: -4.02% (active)

Q: Which growth does the source give for `CCC(=O)c1c(C)[nH]c(C)c1C` here?
A: 92.8% (inactive)

Q: Which growth does the source give for `Cc1cn(C2CC(N=[N+]=[N-])C(COP(=O)(O)OP(=O)(O)OP(=O)(O)O)O2)c(=O)[nH]c1=O` (stereo not given) here?
A: -96.5% (active)

Q: `CO[C@H]1/C=C/C=C/C=C/C[C@H](OC(=O)[C@@H](C)NC(=O)C2CCCCC2)[C@H](C)[C@@H](O)/C(C)=C\CCC2=CC(=O)C=C(NC(=O)C1)C2=O` was tested. Which growth did it give?
A: -26.6% (active)

Q: How did the growth turn out when `CCCO/N=C/c1ccccn1` was run?
A: 94.8% (inactive)

Q: For `O=C(CN1C(=O)S/C(=C\C(Cl)=C\c2ccccc2)C1=O)NC1CCS(=O)(=O)C1` (stereo not given), which growth is on record?
A: 18.6% (inactive)

Q: `CNCCNc1nc2ccccc2c2c(=O)c3cccc(OC)c3sc12` was tested. Which growth did it give?
A: 26.5% (inactive)

Q: `CSc1nnc(C2=CC(=O)c3ccccc3C2=O)n1-c1ccccc1` was tested. Which growth did it give?
A: 4.64% (active)

Q: How did the growth turn out when `COc1ccc(-c2nnc(N3CCN(C(=O)CN4CCN(c5ccc(Cl)cc5)CC4)CC3)nc2-c2ccc(OC)cc2)cc1` was run?
A: -37.4% (active)

Q: For `O=C(O)CCNC1CCCCC1`, which growth is on record?
A: 97.5% (inactive)

Q: Which growth does the source give for `COc1cc(-c2cc(C(=O)N3CCN(C(=O)c4ccccc4NCc4ccco4)CC3)nc3cc(-c4ccccc4)nn23)cc(OC)c1OC` here?
A: 11.6% (inactive)

Q: How did the growth turn out when `NC(=O)c1cc(Br)ccc1NC(=O)/C=C/c1ccccc1` was run?
A: -22.9% (active)

Q: For `CCN1C(=O)N(CC)C2C1NN=c1s/c(=C\c3ccc(C(F)(F)F)cc3)c(=O)n12` (stereo not given), which growth is on record?
A: -49.2% (active)

Q: How did the growth turn out when `CCCCCC(C)(O)C(C(=O)O)c1ccccc1` (stereo not given) was run?
A: 110% (inactive)

Q: Which growth does the source give for `CCOP1(=O)CC(C)=C(Cl)C(P(=O)(O)O)C1` (stereo not given) here?
A: 11.5% (inactive)

Q: For `C=C1c2nc3ccccc3n2C=C(c2ccc(Cl)cc2)N1Cc1ccc(OC)cc1`, which growth is on record?
A: 53% (inactive)

Q: `CS(=O)(=O)c1cccnn1` was tested. Which growth did it give?
A: 108% (inactive)

Q: How did the growth turn out when `Cc1nn(C)c2ncnc(Nc3ccccc3Br)c12` was run?
A: 94.3% (inactive)

Q: Which growth does the source give for `COc1cc(CCn2nnc3c(Nc4ccc(N5CCOCC5)cc4)ncnc32)cc(OC)c1` here?
A: 106% (inactive)

Q: For `O=C(Nc1cccc(-n2cc(-c3ccncc3)c(-c3ccc(O)c(Cl)c3)n2)c1)c1ccc(N2CCOCC2)c(C(F)(F)F)c1`, which growth is on record?
A: -10.6% (active)

Q: For `C#Cc1c(I)n(C2OC(CO[Si](C)(C)C(C)(C)C)C3OC(C)(C)OC32)c(=O)[nH]c1=O` (stereo not given), which growth is on record?
A: 20.1% (inactive)

Q: For `Cc1ccc(S(=O)(=O)OCC(=O)Nc2ccc(C(=O)O)c(O)c2)cc1`, which growth is on record?
A: 60.4% (inactive)

Q: With `CCOC(=O)c1nc2c3ccccc3ccn2c1C(=O)OC` as the molecule, how does the growth read?
A: 94.9% (inactive)

Q: How did the growth turn out when `CCN1CCN(C(=O)[C@]23CC[C@@H](C)[C@H](C)[C@@H]2C2=CC[C@@H]4[C@@]5(C)C/C(=C/c6ccncc6)C(=O)C(C)(C)[C@@H]5CC[C@@]4(C)[C@]2(C)CC3)CC1` was run?
A: -33.1% (active)

Q: For `Cc1cc(C(C)(C)C)cc(C)c1CC1=NCCN1`, which growth is on record?
A: 102% (inactive)
